Assay outcomes (PubChem BioAssay)
Rows were chosen to be rich in hits. Some 2.2% of all compounds tested hit in one or more screens of this group.
Abeta rescue – restores growth of yeast expressing A-beta42 peptide. yeast expressing A-beta42, growth rescue, OD600, 48 h; response scale: 0% DMSO, 100% iron-clioquinol control. Potency, µM (highest dose often 46.1 µM), actives largely listed as activators. hit rate 0.063% among 410,000; note: nearly all actives have a fitted effect of over 55% in size
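Yeast A-beta toxicity model in growth medium with pinned compounds, 48 h at 30 C; growth read as absorbance at 600 nm. Normalized to FeCl3/clioquinol equimolar mix (positive) and DMSO (negative).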
FUS suppressor – FUS proteinopathy suppression in yeast; S. cerevisiae FUS-expressing, growth rescue, OD600, 24 h; Potency, µM (highest dose often 76.6 µM), usual class: activators; hit rate 0.24% among 390,000;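 note: plate controls were DMSO vehicle for no effect and reference control for full effect; nearly all actives have a fitted effect of over 55% in size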
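Toxicity suppression screen in FUS-yeast. Cells induced with 2% galactose, starting OD 0.005, treated 24hr at 30C with compounds at multiple final concentrations; growth by OD600.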
Mito fusion act – inhibitors of mitochondrial division or activators of mitochondrial fusion; Potency, µM (highest dose often 46.1 µM), without a hit: at the highest dose growth rescue (activation), actives largely listed as activators; S. cerevisiae fusion-defective mutant growth rescue, CellTiterGlo 48 h; hit rate 0.23% among 320,000; note: % of control where 0% means no effect; nearly all actives have a fitted effect of over 45% in size
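Luminescent cell viability in 1536-well qHTS format served as the measure of rescued growth in ts fusion-mutant S. cerevisiae cultured on non-fermentable YPEG for 48 hours at 37C.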
aSyn yeast inh – inhibitors of alpha-synuclein toxicity in yeast. hit rate 0.14% among 370,000. Potency, µM (titrated, usually from 46.1 µM), without a hit: top-dose growth rescue (activation), actives largely listed as activators. Yeast expressing alpha-synuclein, growth rescue, BacTiter-Glo, 24 h; note: % of control where 0% means no effect; nearly all actives have a fitted effect of over 65% in size
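Screening used galactose-induced yeast with toxic alpha-synuclein levels, exposed to compound for 24 hr at 30 deg C. Cell growth, read with BacTiter-Glo luminescence, gave the measured signal.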
TDP43 rescue – inhibitors of TDP-43 toxicity in yeast | TDP-43 expressing yeast growth rescue, BacTiter-Glo, 24 h | Potency, µM (highest dose often 46.1 µM), inactives show at the top dose growth rescue (activation), actives largely listed as activators | hit rate 1.8% among 410,000 | AID 652104; note: % of control where 0% means no effect; nearly all actives have a fitted effect of over 50% in size
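In this qHTS, compounds that restore growth of yeast expressing TDP-43 appear as activators. Cells (OD600=0.02, galactose medium, raffinose-pregrown) are incubated with compound 24 hr at 30 deg C and growth is quantified by BacTiter-Glo.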
* marks the source's active call; other numbers are inactive results; i = inactive; ? = inconclusive; · = no result shown; [ ] = dose if it differs, or a comment. Calls come from the whole dose curve; as a rule, active = well fitted curve in the direction sought with a large enough effect; inconclusive = small, poorly fitted or top-dose-only effect, or another doubt; inactive = no such curve, though single readings can be large; an effect the other way counts as inactive or inconclusive. Potency is the fitted concentration of half-maximal effect.

SMILES	Abeta rescue	FUS suppressor	Mito fusion act	aSyn yeast inh	TDP43 rescue
CN(C)C(=O)/C=C\c1cn(-c2ccccc2)nc1-c1ccc2c(c1)OCCO2	i	i	18µM*	8%	0%[0.397 µM]
O=C(Nc1ccccc1F)c1ccc(Cn2cc(Cl)cn2)cc1	i	i	16%	-1%	-8%
Fc1ccc(-c2nc3ccc(Cl)cn3c2Cc2ccsc2)cc1	i	i	·	-9%	0%
c1ccc(-c2cnc(-c3ccccc3)nn2)cc1	i	i	·	-1%	23%
C=CCNc1nc(N)c([N+](=O)[O-])c(Nc2ccccc2OC)n1	i	i	-40%	6%	16µM*
N#Cc1ccccc1S(=O)(=O)N1CCN(C(=O)c2cc3c(s2)CCC3)CC1	i	i	17%	11%	5%
O=C1CCc2cc(NS(=O)(=O)c3ccc(Br)cc3)cc3c2N1CC3	i	i	11%	3.2µM*	8%
O=C1CC(c2ccc(Cl)c([N+](=O)[O-])c2)c2ccc3ccccc3c2N1 (configuration not stated)	i	i	13µM*	6%	29%
CCc1c(-c2ccccc2)nc2ccccc2c1C(=O)NCc1ccc(C)cc1	i	?	·	·	35µM*
COc1cccc(C2CC(c3c(-c4ccccc4)c4cc(Cl)ccc4[nH]c3=O)=NN2S(C)(=O)=O)c1OC (configuration not stated)	i	35µM*	3%	14%	-2%
Cc1cc(C)c(C)c(S(=O)(=O)N2CCN(c3ccc(O)cc3)CC2)c1C	i	i	?	16µM*	?
COc1cc(C2(c3ccc(O)c(OC)c3)C(=O)Nc3c(C)cc(Br)cc32)ccc1O	i	i	·	-10%	18%
COc1cc2c(C(=O)N(C)c3cc(Cl)ccc3OC)cn(CC(C)C)c(=O)c2cc1OC	i	i	·	·	8%
Cn1cnc(S(=O)(=O)N2CCCC(C(=O)Nc3ccc(OC(F)(F)F)cc3)C2)c1 (configuration not stated)	i	i	·	·	19%
CCc1ccc(OCC(=O)NNC(=S)NC(=O)C2CC2)c(Br)c1	i	i	-28%	0%	-58%
COc1ccc(CC(=O)NC2CCCc3ccccc32)cc1 (configuration not stated)	i	i	3%	-1%	18µM*
O=S(=O)(c1cccc(Br)c1)N1CCN(c2nc(-c3cccs3)nc3ccccc23)CC1	·	·	·	0%	·
CCCOc1ccc(N2C(=O)CC(N3CCN(c4ccccc4OC)CC3)C2=O)cc1 (configuration not stated)	i	i	-2%	?	25µM*
Cc1ccc(-c2cc3nc(-c4ccccc4)cc(N4CCC5(CC4)OCCO5)n3n2)cc1	i	i	?	-12%	?
CCC(C)n1c(=N)c(C(=O)NC2CCCCC2)cc2c(=O)n3ccccc3nc21 (configuration not stated)	i	i	·	·	-6%
CCc1ccc(OCC(=O)NNC(=S)NC(=O)C2CCCCC2)c(Br)c1	7.9µM*	i	-3%	7.1µM*	18µM*
COc1ccc(CS(=O)(=O)/C(Cl)=C(/Cl)C(=O)Nc2ccc(OC)nc2)cc1	i	i	-10%	?	13µM*
Cc1ccc(Cc2c(-c3cccc(Cl)c3)nc3ccc(Cl)cn23)cc1	i	i	·	24%	16µM*
Cc1ccc2c(c1)[C@H]1[C@H](CO2)[C@H](c2ccccc2)[C@]2(C)C(=O)N(Cc3ccc(Cl)cc3)CC(=O)N12	?	?	10%	0%	25%
O=[N+]([O-])c1cccc(-c2c(-c3ccccc3)ncc3cc(F)ccc23)c1	i	i	?	-14%	28µM*
Clc1cccc(Cc2c(-c3ccccc3)nc3ccc(Cl)cn23)c1	i	i	·	2%	32µM*
Nc1cc([N+](=O)[O-])ccc1Nc1ccccc1	i	i	-3%	8%	14µM*
